Assay results published in PubChem BioAssay.

Biological target: Focal adhesion kinase 1 (Homo sapiens) (UniProt Q05397)
Assay: PTK2 protein binding on printed compound slides – biochemical, small-molecule microarray, 635/667 nm fluorescence, BSA, DTT, primary screen (AID 1130);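 note: composite of spot emission at 667 nm and signal to noise over triplicate slides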
Conditions: 635 nm fluorescence, higher = more signal

Focal adhesion kinase 1 (Homo sapiens), sequence (Q05397 whole entry, looked up): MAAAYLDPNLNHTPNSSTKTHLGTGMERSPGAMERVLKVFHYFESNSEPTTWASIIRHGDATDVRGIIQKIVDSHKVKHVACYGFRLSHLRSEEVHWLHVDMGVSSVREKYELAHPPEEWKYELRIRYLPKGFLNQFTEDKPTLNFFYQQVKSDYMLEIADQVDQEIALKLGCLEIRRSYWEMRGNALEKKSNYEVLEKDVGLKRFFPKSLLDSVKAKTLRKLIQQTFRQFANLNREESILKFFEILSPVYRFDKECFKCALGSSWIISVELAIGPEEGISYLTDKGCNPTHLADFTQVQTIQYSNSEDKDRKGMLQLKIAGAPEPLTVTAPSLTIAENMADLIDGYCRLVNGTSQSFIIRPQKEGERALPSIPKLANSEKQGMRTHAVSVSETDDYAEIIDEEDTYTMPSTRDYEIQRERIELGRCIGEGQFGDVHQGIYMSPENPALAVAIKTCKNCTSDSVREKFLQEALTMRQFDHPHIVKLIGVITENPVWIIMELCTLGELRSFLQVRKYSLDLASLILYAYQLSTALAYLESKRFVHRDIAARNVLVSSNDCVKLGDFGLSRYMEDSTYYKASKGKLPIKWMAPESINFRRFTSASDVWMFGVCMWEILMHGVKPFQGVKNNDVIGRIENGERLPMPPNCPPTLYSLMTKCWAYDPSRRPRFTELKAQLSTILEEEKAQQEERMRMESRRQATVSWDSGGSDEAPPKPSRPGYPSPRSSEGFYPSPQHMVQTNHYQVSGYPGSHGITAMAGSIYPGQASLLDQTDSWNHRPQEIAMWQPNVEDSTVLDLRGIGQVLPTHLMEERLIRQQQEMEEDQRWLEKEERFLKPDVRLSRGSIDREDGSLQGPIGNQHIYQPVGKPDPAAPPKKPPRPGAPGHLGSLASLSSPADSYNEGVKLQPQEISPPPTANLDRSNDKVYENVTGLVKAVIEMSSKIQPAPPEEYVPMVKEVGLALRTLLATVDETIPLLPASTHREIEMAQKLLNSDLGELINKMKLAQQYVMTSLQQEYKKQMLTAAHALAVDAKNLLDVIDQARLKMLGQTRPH

Compound | composite z-score
Cc1ccc(S[C@]2(C(=O)NCCCN(C)C)CC(=O)N(C3CCCCC3)[C@@H]2c2ccc(CO)cc2I)cc1 | -0.471
O=C1C2C=CC(C(O)C#Cc3ccccc3)N(Nc3ccccc3)C2C(=O)N1c1ccccc1 (stereo not given) | 0.0485
O=C1NC(=O)C2C1C=CC(C(O)C=Cc1ccc([N+](=O)[O-])cc1)N2Nc1ccccn1 (stereo not given) | -0.0708
Cc1ccc(S(=O)(=O)N[C@H]2COC(=O)CC=C[C@H](C)COC(=O)N[C@@H](C)C(=O)CC=C[C@@H]2C)cc1 | -0.502
Cc1ccc(N2C(=O)c3ccccc3[C@](C)(C(=O)NCC(C)C)[C@@H]2c2ccc(CO)cc2)nc1 | -1.04
O=C1C2C=CC(C(O)c3ccccc3)N(n3cnnc3)C2C(=O)N1Cc1ccccc1 (stereo not given) | 0.321
COc1cc([C@@H]2N[C@H](C(=O)O)Cc3c2[nH]c2ccccc32)cc(OC)c1OC | 0.161
C=CCNC(=O)[C@H]1[C@@H]2C(=O)O[C@@H](c3ccccc3)[C@@H](c3ccccc3)N2[C@@H](c2ccc(O)cc2)[C@]12C(=O)Nc1ccc(C#CCNC(N)=O)cc12 | 0.199
CCC#CCN(Cc1ccccc1Br)[C@H](/C=C/c1ccccc1)[C@@H](O)Cc1ccccc1 | -0.0168
CCCC=C(CCC)[C@@H](NC(=O)c1ccccc1)c1ccccc1 | 1.04
CO[C@H]1O[C@H](CO)[C@@H](OC(=O)CCc2ccccc2)[C@@H]2OC(=O)[C@H](Cc3cccc(Br)c3)C/C=C/C[C@@H](Cc3cccc(Br)c3)C(=O)O[C@@H]12 | -0.0961
C=CCC(OC(C)=O)[C@@H]1[C@@H](N(Cc2cccc3ccccc23)C(=O)c2ccc(C)cc2)c2cc(OCCCO)ccc2N1C(=O)c1ccc(-c2ccccc2)cc1 (stereo not given in full) | -0.0095
Cc1ccc(N2C(=O)c3ccccc3[C@](C)(C(=O)O)[C@@H]2c2ccc(CO)cc2)nc1 | -0.594
C[C@@H]1CC[C@H]2C(=O)N3[C@@H](CC[C@@H](C)[C@@H]3c3cccc(N4CCOCC4)c3)C(=O)N2[C@H]1c1cccc(N2CCOCC2)c1 | 0.0379
Cc1ccc(S[C@]2(C(=O)NCCN3CCOCC3)CC(=O)N(C3Cc4ccccc4C3)[C@@H]2c2ccc(CO)cc2I)cc1 | 0.355
N#Cc1ccc(NN2C(C(O)c3ccc(I)cc3)C=CC3C(=O)N(c4ccccc4)C(=O)C32)cc1 (stereo not given) | 0.945
CCOC(=O)[C@H]1C/C=C/C[C@H](C(=O)OCC)C(=O)O[C@H]2[C@@H](OC)O[C@H](CO)[C@@H](OC(=O)Nc3ccc(Br)cc3)[C@@H]2OC1=O | 0.361
C[C@@H]1C=CCC(=O)OC[C@H]2O[C@@H](C=C[C@@H]2O)[C@H](C)C=CCC(=O)OC[C@H]2O[C@H]1C=C[C@@H]2O | -0.095
CO[C@@H]1COC(=O)[C@H](C)NC(=O)CC=C[C@@H](C)[C@H](NS(=O)(=O)c2ccc(C)cc2)COC(=O)CC=C[C@@H]1C | -0.181
C=C(CCCC)/C(=C/C[C@@H](OC(=O)c1ccncc1)c1cccc(OCCO)c1)c1cc(C(=O)OC)ccc1OC | 0.0708
[N-]=[N+]=NCc1ccccc1C[C@]1(C(N)=O)N=C(c2ccc(OCCCO)cc2)O[C@H]1c1ccccc1CN=[N+]=[N-] | 1.21
CCCCO[C@H]1C[C@H]2C(Br)=C[C@@]1(CO)C(=O)[C@]21CO1 | 0.692
CC(C)N1CC=CC23O[C@@H]4/C=C\CCCOC(=O)C4[C@H]2C(=O)N(CCCCCO)[C@@H]3C1=O (stereo not given in full) | -0.925
CO[C@@H]1COC(=O)[C@H](C)NC(=O)CC=C[C@@H](C)[C@H](OC)COC(=O)[C@H](C)NC(=O)CC=C[C@H]1C | 0.0533
CCOC(=O)C[C@H]1[C@H](OC(=O)Cc2ccc3c(c2)OCO3)[C@@H](NC(=O)c2ccc3ccccc3c2)c2cc(OCCCO)ccc2N1C(=O)Cc1ccc(OC)cc1 | 0.211
CCCN1C(=O)[C@@]2(CCS(=O)(=O)c3ccccc3)N=C(c3ccc(OCCCO)cc3)O[C@H]2c2ccccc21 | 0.494
CCCC[C@@H]1C[C@H]1[C@@H](NC(=O)c1cccs1)c1ccc(Cl)cc1 | -0.393
C[C@H]1COC(=O)[C@@H]2CCCN2C(=O)[C@@H](C)COC(=O)[C@@H]2CCCN2C1=O | 0.213
[N-]=[N+]=NCc1ccccc1C[C@@]1(C(=O)O)N=C(c2ccc(OCCCO)cc2)O[C@@H]1c1ccccc1N=[N+]=[N-] | 0.581
O=C1C2C=CC(C(O)C(c3ccccc3)c3ccccc3)N(Nc3ccc([N+](=O)[O-])cc3)C2C(=O)N1c1ccccc1 (stereo not given) | 0.248
